Results filed as inconclusive are left out. Calls of active or inactive are those of the source. Unless noted, calls come from the whole dose curve; as a rule, active = well fitted curve in the direction sought with a large enough effect; inconclusive = small, poorly fitted or top-dose-only effect, or another doubt; inactive = no such curve, though single readings can be large; an effect the other way counts as inactive or inconclusive.

Results on 34 compounds are retold here after PubChem BioAssay (NCATS).

A short description of test [1]: qHTS to identify inhibitors of the type 1 interferon - major histocompatibility complex class I in skeletal muscle: primary screen against the NCATS Pharmaceutical Collection (AID 1347407).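 Note: luminescence of HiBiT knocked into endogenous HLA-B as interferon-induced MHC class I level.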 Note: potency is the fitted concentration of half-maximal effect. An outline of the steps:
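Immortalized human myoblasts (C25cl48) with HiBiT knocked into endogenous HLA-B*08:01 were stimulated with 4.0 ng/ml IFN-beta and treated with compounds ([…] top 46 uM) for 24 hrs at 37 C. HiBiT lytic luminescence read.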
On the technique in general: In qHTS, concentration-response curves come from the screen itself.

A short description of test [2]: Primary qHTS for Huh7 cytotoxicity: counterscreen for inhibitors of MERS-S pseudotyped particle cell entry (AID 1479147; calls by dose curve).
Test [3] can be described thus: Primary qHTS for inhibitors of MERS-S pseudo-typed particle cell entry (AID 1479149; calls by dose curve; note: nearly all actives have a fitted effect of over 60% in size).
A short description of test [4]: Primary qHTS for Vero E6 cytotoxicity: counterscreen for inhibitors of SARS-S pseudo-typed particle cell entry (AID 1479150; calls by dose curve).
Test [5] can be described thus: Primary qHTS for inhibitors of La Crosse Virus (LACV) - induced cell death in SH-SY5Y cells (AID 1508616).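 Note: top concentration of the series differs between compounds; higher means more rescue of cells from virus-induced death.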 An outline of the steps:
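Cytopathicity rescue screen: compounds pinned onto SH-SY5Y cells, which are then infected with LACV (MOI 0.01) and held 6 days at 37C. Percent activity is scaled between infected DMSO control and uninfected DMSO control.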

In test [6] the target is Protein phosphatase 1D (Homo sapiens) (UniProt O15297). As to the kind of experiment: Rhodamine-PBP qHTS Assay for Modulators of WT P53-Induced Phosphatase 1 (WIP1) (AID 1347425). A digest of the protocol: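 5 nM WIP1 + 10 uM Rh-PBP, 50 mM Tris pH 7.5, 30 mM MgCl2, 1 mM TCEP, 0.1 mM EGTA, BSA; cpds pinned, 1 hr RT; + 10 uM phosphopeptide; fluorescence 1-min reads x 11 min; delta = f1 - f0.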
Protein phosphatase 1D (Homo sapiens), sequence (O15297 whole entry, looked up): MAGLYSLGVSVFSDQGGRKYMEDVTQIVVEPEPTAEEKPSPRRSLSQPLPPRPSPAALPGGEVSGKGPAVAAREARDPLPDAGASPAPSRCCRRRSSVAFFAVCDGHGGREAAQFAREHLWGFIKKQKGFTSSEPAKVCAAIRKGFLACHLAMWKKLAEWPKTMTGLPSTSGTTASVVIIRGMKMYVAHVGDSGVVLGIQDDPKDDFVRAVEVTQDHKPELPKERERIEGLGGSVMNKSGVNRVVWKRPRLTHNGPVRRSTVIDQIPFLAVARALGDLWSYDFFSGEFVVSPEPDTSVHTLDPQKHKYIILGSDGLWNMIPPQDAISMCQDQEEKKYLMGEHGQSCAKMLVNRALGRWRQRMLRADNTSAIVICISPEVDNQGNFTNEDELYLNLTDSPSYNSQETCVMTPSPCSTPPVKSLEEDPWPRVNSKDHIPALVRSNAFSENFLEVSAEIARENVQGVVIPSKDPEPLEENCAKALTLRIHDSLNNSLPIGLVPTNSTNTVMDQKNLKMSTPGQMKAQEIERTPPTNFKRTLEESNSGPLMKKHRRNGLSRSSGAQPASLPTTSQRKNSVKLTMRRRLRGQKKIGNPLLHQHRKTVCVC

Test [7] has as its target Calcium and integrin-binding protein 1 (Homo sapiens) (UniProt Q99828). As to the kind of experiment: Primary qHTS for Identification of Calcium Integrin Binding Protein 1 (CIB1) Competitor (AID 1508620).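 Note: GST tagged CIB1 binding a fluorescein labelled alphaIIb integrin peptide tracer; top concentration of the series differs between compounds.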 A digest of the protocol:
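Fluorescence polarization competition: GST-tagged CIB1 (1 uM final) preincubated with compound 15 min at room temperature, then FITC-labelled alphaIIb peptide (100 nM final) added. After 15 min at room temperature, polarization read at Ex 480/Em 540.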

A short description of test [8]: Primary qHTS for inhibitors of SARS-S pseudo-typed particle cell entry (AID 1479145; calls by dose curve; note: nearly all actives have a fitted effect of over 45% in size).
For test [9], the target named is Protein phosphatase 1D (Homo sapiens) (UniProt O15297). As to the kind of experiment: RapidFire Mass Spectrometry qHTS Assay for Modulators of WT P53-Induced Phosphatase 1 (WIP1) (AID 1347424). Note: potency is the fitted concentration of half-maximal effect. A digest of the protocol: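 RapidFire MS readout of dephosphorylated VEPPL-S-QETFS product, with 1 uM isotope-labelled peptide standard. Reaction: 10 nM WIP1, 2 uM phosphopeptide substrate, 5 min, room temperature, after 1 h compound preincubation; stopped with 0.5% formic acid.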

In test [10] the target is Calcium and integrin-binding protein 1 (Homo sapiens) (UniProt Q99828). As to the kind of experiment: Confirmatory qHTS for Identification of Calcium Integrin Binding Protein 1 (CIB1) Competitor (AID 1508617). Note: nearly all actives have a fitted effect of over 65% in size. Note: potency is the fitted concentration of half-maximal effect. A digest of the protocol:
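Confirmatory qHTS measures displacement of a FITC-alphaIIb peptide (100 nM) from CIB1-GST (1 uM) by fluorescence polarization. Calcium-containing HEPES buffer, pH 7.4; two 15 min room-temperature incubations.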

Calcium and integrin-binding protein 1 (Homo sapiens), sequence (Q99828 whole entry, looked up): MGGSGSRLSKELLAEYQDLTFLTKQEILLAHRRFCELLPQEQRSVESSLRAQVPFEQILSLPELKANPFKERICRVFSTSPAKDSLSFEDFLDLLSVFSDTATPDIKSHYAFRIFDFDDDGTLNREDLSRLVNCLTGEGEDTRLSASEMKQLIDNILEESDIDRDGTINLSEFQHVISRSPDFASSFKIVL

Consider `COP(=S)(OC)SCN1C(=O)c2ccccc2C1=O`, for which the Potency entry in test [1], in [2], in [3] and in test [4] was “inactive” each time. In addition, in test [5], the compound was classed as inactive.

Consider `CCC1(c2ccccc2)C(=O)N(COC)C(=O)N(COC)C1=O`, for which the Potency entry in test [1] and in test [7] was “inactive” throughout. The compound was classed as inactive in test [6] and in test [5].

Take `Nc1ccccc1C(=O)O`: the Potency result in [1] and in test [7] was “inactive” throughout. Further, the compound was called inactive in test [6] and in [5].

For `O=C(N/N=C/c1ccc([N+](=O)[O-])o1)c1cc([N+](=O)[O-])cc([N+](=O)[O-])c1O`, the Potency result in [1] and in [7] was “inactive” in each case. In addition, the compound was called inactive in [5].

As to `C=CCN1C[C@H](C)N([C@H](c2ccc(C(=O)N(CC)CC)cc2)c2cccc(OC)c2)C[C@H]1C`, the Potency entry in test [1] and in [7] was “inactive” in each case. Moreover, the compound was classed as inactive in test [6] and in [5].

On to `C[C@]12CCC(=O)C=C1CC[C@@H]1[C@@H]2CC[C@@]2(C)[C@H]1CC[C@]2(C)O`, for which the Potency result in [1] and in test [7] was “inactive” in each case. For the same compound, the result in test [6] and in test [5] was inactive.

In the case of `COc1cc(CC(C)N)cc(OC)c1OC` (centres undefined), the Potency entry in test [1] and in [7] was “inactive” in each case. The call in [6] and in [5] was inactive.

On to `Oc1ccc(Cl)cc1`, for which the Potency result in test [1], in [8], in test [2], in test [3] and in test [4] was “inactive” each time. The compound was classed as inactive in test [6] and in test [5].

For `CNCC(=O)c1ccc(O)c(O)c1`, the Potency entry in test [1] and in [7] was “inactive” throughout. Moreover, the result in test [6] and in test [5] was inactive.

For the compound `C=CCC1([C@H](C)CCC)C(=O)NC(=O)NC1=O`, the Potency entry in [1] and in test [7] was “inactive” throughout. Also, the compound was called inactive in test [6] and in test [5].

Regarding `CCN(CCO)CCn1c(Cc2ccccc2)nc2c1c(=O)n(C)c(=O)n2C`, the Potency result in test [1] and in test [7] was “inactive” each time. Further, the result in [6] and in [5] was inactive.

Turning to `C[C@]12CC[C@H]3[C@@H](CC[C@@]45O[C@H]4C(O)=C(C#N)C[C@]35C)[C@H]1CC[C@H]2O`, the Potency in test [1] was 11.8 µM (active). In addition, the compound was classed as inactive in test [6] and in test [5]. For the same compound, the Potency result in test [2], in [4] and in [7] was “inactive” throughout.

As for `CCOC(=O)CC(SP(=S)(OC)OC)C(=O)OCC` (centres undefined), the Potency entry in [1], in test [9], in test [2], in test [3], in [4] and in test [7] was “inactive” each time. Moreover, the outcome in test [5] was inactive. Further, the Potency in test [10] was 100 µM (active).

With `O=C1c2ccccc2C(=O)c2ccccc21`, the Potency result in test [1], in test [8], in [2], in test [3], in test [4] and in test [7] was “inactive” in each case. The compound was classed as inactive in test [6] and in test [5].

In the case of `COc1c2c(cc3c1OCO3)CCN(C)C2`, the Potency result in test [1], in [8], in [2], in test [3], in test [4] and in test [7] was “inactive” throughout. Further, the compound was classed as inactive in test [6] and in test [5].

For `CCN[C@@H](C)Cc1ccccc1`, the Potency entry in test [1] and in test [7] was “inactive” throughout. Further, the result in test [6] and in [5] was inactive.

In the case of `O=C1OC(c2ccc(O)c(S(=O)(=O)O)c2)(c2ccc(O)c(S(=O)(=O)O)c2)c2c(Br)c(Br)c(Br)c(Br)c21`, the Potency result in test [1], in test [8], in test [2], in test [3], in [4] and in test [10] was “inactive” throughout. Further, in [9], the Potency was 10 µM (active). Moreover, in test [5], the compound was called inactive.

As to `C[C@@H]1CC2=CC(=O)CC[C@@H]2[C@H]2CC[C@@]3(C)[C@@H](CC[C@]3(C)O)[C@@H]21`, the Potency result in test [1], in test [2], in test [4] and in test [7] was “inactive” throughout. In addition, the result in test [6] and in test [5] was inactive.

With `CC(C)=CC1C(C(=O)OCN2C(=O)C3=C(CCCC3)C2=O)C1(C)C` (centres undefined), the Potency entry in test [1], in [9] and in test [7] was “inactive” in each case. Besides, in test [6], the call was inactive.

Consider `COC1CC(=C(c2cccs2)c2cccs2)C[N+](C)(C)C1` (centres undefined), for which the Potency entry in [1], in [8], in test [2], in test [3], in test [4] and in test [7] was “inactive” in each case. Further, the compound was called inactive in test [6] and in test [5].

Regarding `C#C[C@]1(O)CC[C@H]2[C@@H]3CCC4=CC(=O)CC[C@]4(C)[C@H]3CC[C@@]21C`, the Potency entry in test [1] and in [7] was “inactive” throughout. Besides, the outcome in [6] and in [5] was inactive.

On to `CCc1cc2c(s1)-n1c(C)nnc1CN=C2c1ccccc1Cl`, for which the Potency result in test [1], in [8], in [2], in test [3], in [4] and in test [7] was “inactive” throughout. The outcome in test [6] and in [5] was inactive.

Take `NC1=NC(=O)C(c2ccccc2)O1` (centres undefined): the Potency result in test [1] and in test [7] was “inactive” each time. Moreover, the compound was called inactive in test [6] and in [5].

On to `CCN[C@H](C)Cc1cccc(C(F)(F)F)c1`, for which the Potency result in test [1] and in test [7] was “inactive” in each case. Also, the compound was called inactive in test [6] and in test [5].

Regarding `CN1CC[C@]23c4c5ccc(O)c4O[C@H]2[C@@H](O)CC[C@H]3[C@H]1C5`, the Potency entry in test [1] and in test [7] was “inactive” in each case. The compound was called inactive in test [6] and in test [5].

For the compound `C[C@]12CCC(=O)C=C1CC[C@@H]1[C@@H]2CC[C@]2(C)C(=O)CC[C@@H]12`, the Potency entry in test [1], in [8], in [2], in test [3], in [4] and in test [7] was “inactive” in each case. For the same compound, the compound was classed as inactive in [6] and in test [5].

Consider `NC(=O)CS(=O)C(c1ccccc1)c1ccccc1` (centres undefined), for which the Potency entry in test [1] and in test [7] was “inactive” in each case. Besides, the compound was classed as inactive in test [6] and in test [5].

On to `CC[C@@]1(O)C(=O)OCc2c1cc1n(c2=O)Cc2c-1nc1ccccc1c2/C=N/OC(C)(C)C`, for which the Potency entry in test [8], in test [2] and in test [3] was “inactive” throughout.

Turning to `COc1ccccc1OCC(O)CO` (centres undefined), the Potency result in test [8], in test [2], in [3] and in test [4] was “inactive” throughout.

For `O=C(O)c1cc(=O)[nH]c(=O)[nH]1`, the Potency entry in test [8], in test [2], in [3] and in test [4] was “inactive” each time.

Consider `CCCc1c2oc(C(=O)O)cc(=O)c2cc2c(=O)cc(C(=O)O)n(CC)c12`, for which the Potency entry in test [8], in test [2], in [3] and in test [4] was “inactive” in each case.

On to `CN=C(NC#N)NCCSCc1nc[nH]c1C`, for which the Potency result in test [8], in [2], in [3] and in test [4] was “inactive” each time.

On to `O=C(O)/C=C\C(=O)O`, for which the Potency entry in test [8], in test [2], in test [3] and in test [4] was “inactive” in each case.

Take `CN(C)CCc1c[nH]c2cccc(OP(=O)(O)O)c12`: the Potency entry in test [1] and in test [7] was “inactive” in each case. For the same compound, the compound was called inactive in [5].
